Source: PubChem BioAssay AID624405 (Broad Institute, 2012)
Out of some 1,900 compounds screened, about 250 (13%) were called active. Another 4% or so got no clear call; they are omitted. The list is a sample of the results. Entries with a potency or affinity are not part of this list. Unmarked numbers belong to inactive results.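 Rule for the calls: active = fitted curve reaches 40% rescue activity at or below the top valid dose, in every test run; inconclusive = test runs disagree, some active and some inactive; inactive = every run misses the threshold or moves the wrong way.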

Assay: rescue of simvastatin-induced ATP loss – cell-based, C2C12 myotubes, ATP luminescence, cherry pick, dose response (AID 624405);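 note: myotubes are challenged with simvastatin at 10 µM to lower ATP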
Details: 48 h, scaled: DMSO wells 0, geranylgeraniol wells 100; series mostly up to 19.5 µM; rescue activity (ATP increase): at the top concentration

Structure (SMILES) | rescue activity (ATP increase)
Cc1noc(C)c1S(=O)(=O)Nc1ccc2c(c1)C(=O)N([C@@H](C)CO)C[C@H](C)[C@H](CN(C)S(=O)(=O)c1ccc(Cl)cc1)OCCCC[C@@H](C)O2 | 17%
O=C(CN1CCOCC1)N1CCN(c2nnc(-c3ccccc3)c3ccccc23)CC1 | 11.1%
Nn1c(SCC(=O)Nc2ccc(S(=O)(=O)N3CCCC3)cc2)nnc1C(F)(F)F | -14.1%
CCOC(=O)c1ccn(-c2nc(-c3ccco3)cc(C(F)(F)F)n2)n1 | 19.6%
CCn1c(SCC(=O)NCc2cccs2)nnc1-c1ccco1 | 4.67%
Cc1occc1-c1nnc(SCC(=O)c2ccc(Cl)cc2)n1CC1CCCO1 (stereo not drawn) | 14.2%
O=C(CN1CCN(S(=O)(=O)c2ccc(Br)cc2)CC1)Nc1ccc2c(c1)OCCO2 | 8.25%
Cc1cc(Cl)c(S(=O)(=O)Nc2ccc3c(c2)OCO3)cc1OCC(N)=O | 3.69%
C[C@@H]1CN([C@H](C)CO)C(=O)c2cccc(NC(=O)C3CCCCC3)c2O[C@@H]1CN(C)S(=O)(=O)c1ccc(Cl)cc1 | -7.54%
Cc1ccc(C2C(=O)N(C3CCC(C)CC3)CC(=O)N2C2CCCC2)cc1 (stereo not drawn) | -20.3%
COc1cc(OC)cc(-c2nc(N)n[nH]2)c1 | 10.1%
Cc1cccc(NC(=O)c2ccccc2C(=O)O)c1 | -3.2%
O=C(Nc1cccc(NC(=O)c2ccccc2F)c1)c1ccccc1 | -47.7%
C[C@H](CO)N1C[C@H](C)[C@@H](CN(C)C(=O)Nc2ccc(F)cc2)OCCCC[C@H](C)Oc2ccc(NC(=O)Cc3ccccc3)cc2C1=O | 17.8%
Cc1cccc(OCC(=O)Nc2cc(C)on2)c1 | 5.47%
Cc1cc(C)cc(NC(=O)c2ccc(CSc3nnc(C)s3)cc2)c1 | -30.3%
Cc1ccc2nc(-c3ccccc3Cl)cc(C(=O)Nc3cc(C)on3)c2c1 | 24.8%
Cc1cccc(-c2noc(Cc3ccc(Cl)cc3)n2)c1 | -7.81%
COc1ccc(NC(=O)Nc2ccc3c(c2)C(=O)N([C@@H](C)CO)C[C@@H](C)[C@@H](CN(C)Cc2ccc(C(F)(F)F)cc2)OCCCC[C@H](C)O3)cc1 | 12.6%
CCOc1ccc(-c2nc(CSCC(=O)NCCN3CCOCC3)c(C)o2)cc1 | 0.407%
COc1ccc(NC(=O)Nc2cccc3c2O[C@@H](CN(C)C(=O)Nc2cccc4ccccc24)[C@H](C)CN([C@H](C)CO)C3=O)cc1 | -4.49%
Cc1cc(=O)[nH]c(Nc2c(C)n(C)n(-c3ccccc3)c2=O)n1 | 5.67%

Structure (SMILES) | rescue activity (ATP increase)
Cn1ccnc1SCC(=O)Nc1ccccc1 | 8.86%
O=C(Cc1cccs1)Nc1nnc(Cc2ccccc2)s1 | 31.2% [at 10 µM]
CCOC(=O)c1cnn(-c2ccccc2)c1-n1cccc1 | 5.95%
CC(=O)O[C@@H]1[C@H]2[C@@H](C[C@@H](C)[C@@H]3C=CC(=O)[C@@]13C)OC(=O)[C@@H]2C | -25.6%
COc1ccc(S(=O)(=O)NCCC(=O)NCc2ccccc2)cc1 | 5.39%
COc1ccc(S(=O)(=O)NC(CC(=O)NCc2ccc3c(c2)OCO3)c2ccco2)cc1 (stereo not drawn) | 29.8%
O=C(Nc1ncn[nH]1)c1c(Cl)ccc(Cl)c1Cl | -16.4%
CCCS(=O)(=O)N1CCCC(C(=O)NCCN2CCC(Cc3ccccc3)CC2)C1 (stereo not drawn) | -4.02%
CCOC(=O)CC(=O)CSc1ncc(C(=O)OCC)c(N)n1 | -14.4%
CC(=O)N(C)c1ccc(NC(=O)Cc2cccc3ccccc23)cc1 | 38.2%
C[C@H]1CN([C@@H](C)CO)C(=O)c2cccc(NS(=O)(=O)c3ccc(Cl)cc3)c2O[C@H]1CN(C)Cc1ccc(-c2ccccc2)cc1 | 21.1%
COc1ccc(OCC(O)CN2C(=O)NC(C)(C)C2=O)cc1 (stereo not drawn) | -13.1%
CN(C)CCCNc1ncnc2c1cnn2Cc1ccccc1Cl | -7.85%
Cc1ccc(CC(=O)c2ccc(Cl)cc2)cc1 | -1.44%
CNC(=O)Cn1ncc2c(C)n(Cc3ccc(C)cc3)c(C)c2c1=O | 3.03%
COC(=O)c1cccc(OCC(O)Cn2ccnc2)c1 (stereo not drawn) | -29.2%
C[C@H]1CN([C@@H](C)CO)C(=O)Cc2cc(NS(=O)(=O)c3ccc(F)cc3)ccc2O[C@@H]1CN(C)Cc1ccc2c(c1)OCO2 | 28.5%
C[C@H]1CN([C@@H](C)CO)C(=O)c2cccc(NC(=O)Nc3ccc4c(c3)OCO4)c2O[C@H]1CN(C)S(=O)(=O)c1ccc(Cl)cc1 | -52.5%
C[C@@H]1CCCCO[C@@H](CN(C)CC2CCCCC2)[C@@H](C)CN([C@H](C)CO)C(=O)c2cc(NS(=O)(=O)c3ccc(F)cc3)ccc2O1 | 9.84%
Cc1ccc(C(=O)NNC(=O)C2CCN(Cc3ccc(Cl)c(Cl)c3)CC2)cc1 | -46.8%
COc1ccc(CN(C)C[C@H]2Oc3ccc(NS(=O)(=O)c4ccc(F)cc4)cc3CC(=O)N([C@H](C)CO)C[C@H]2C)cc1 | 33.9%
